# Reference: patent US20150359843, “P53 ACTIVATING PEPTIDES” (Agency for Science, Technology and Research, published 2015)
# Legend:
# [1] = molecular target: p53 wt-Δ22 (C-terminal truncated, lacking 372-393) (UniProt P04637 P04637:1-371); experiment: pulldown; 36 nM RE; details: tags: none (CosmoBio PURE IVT); chain copies: 4 inferred; dsDNA, one strand shown
# [2] = molecular target: p53 wt-FL (UniProt P04637 P04637:1-393); experiment: pulldown; 36 nM RE; 17-fold when p53 amount doubled; details: tags: none (CosmoBio PURE IVT); chain copies: 4 inferred; dsDNA, one strand shown
# Chain of p53 wt-FL (P04637 whole entry, one chain of several): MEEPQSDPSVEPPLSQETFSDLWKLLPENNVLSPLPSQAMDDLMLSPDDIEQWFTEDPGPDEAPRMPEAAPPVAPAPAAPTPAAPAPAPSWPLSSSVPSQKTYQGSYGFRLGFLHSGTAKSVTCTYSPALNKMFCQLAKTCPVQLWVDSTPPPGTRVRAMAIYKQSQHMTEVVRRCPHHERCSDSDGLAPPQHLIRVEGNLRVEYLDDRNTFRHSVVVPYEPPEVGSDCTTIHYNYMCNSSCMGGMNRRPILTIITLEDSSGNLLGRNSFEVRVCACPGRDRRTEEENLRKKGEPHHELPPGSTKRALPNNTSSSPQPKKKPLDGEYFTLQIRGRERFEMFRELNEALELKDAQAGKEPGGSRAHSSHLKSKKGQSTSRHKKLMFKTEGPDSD
# Chain of p53 wt-Δ22 (C-terminal truncated, lacking 372-393) (P04637 1-371, stated change not applied, one chain of several): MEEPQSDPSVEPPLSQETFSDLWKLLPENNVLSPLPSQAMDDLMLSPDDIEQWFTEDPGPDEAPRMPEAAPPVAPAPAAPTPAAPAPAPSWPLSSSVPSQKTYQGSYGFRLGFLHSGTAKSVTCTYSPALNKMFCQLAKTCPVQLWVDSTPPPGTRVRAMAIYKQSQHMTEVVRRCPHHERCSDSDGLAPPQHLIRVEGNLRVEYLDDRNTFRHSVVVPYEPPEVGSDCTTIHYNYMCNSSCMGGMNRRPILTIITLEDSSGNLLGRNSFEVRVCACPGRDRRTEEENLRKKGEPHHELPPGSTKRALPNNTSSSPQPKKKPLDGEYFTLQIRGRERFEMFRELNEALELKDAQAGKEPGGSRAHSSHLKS
Sequence,binding signal [1],binding signal [2]
CTTGGGAACAAGGGCATGAGCTTGTCTGGGCT,~3 fold over control DNA,–
CGCGCCTGCAAGTCCTGACTTGTCCGCGGC,–,~2.8 fold over control DNA
